Activity calls are given as the source filed them. The calls were made as follows: active = hit-call score of the fitted dose curve at least 0.9, where 1 is the maximum; inactive = score below 0.9.
Assays:
[1] = APR_HepG2_CellCycleArrest_24hr: Apredica 24-hour HepG2 Assay for Cell Cycle Arrest (AID 2282905); details: imaging, actives raise or lower the signal;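 also: cell cycle arrest scored as ratio of 2N to 4N nuclear DNA content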
Summary of the method: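 Compounds (0.39 to 200 uM, final DMSO 0.5% v/v) are applied to HepG2 cells for 24 hours; cells are then fixed, permeabilized and nuclei labeled with Hoechst 33342. Automated imaging measures DNA content, and activity is fitted in both directions against DMSO.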

[2] = APR_HepG2_NuclearSize_24hr: Apredica 24-hour HepG2 Assay for Nuclear Size (AID 2282907); details: high-content imaging, actives raise or lower the signal
Summary of the method: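 Nuclear size is measured by fluorescence high-content imaging of Hoechst-labelled HepG2 nuclei after 24 hr of treatment (0.39–200 uM, 0.5% DMSO). Cells are fixed in 3.7% formaldehyde before staining, and DMSO serves as the baseline for bidirectional curve fitting.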

[3] = APR_HepG2_CellLoss_24hr: Apredica 24-hour HepG2 Assay for Cell Loss (AID 2282908); details: high-content imaging;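 as to AC50: fit in both directions so a hit may be cell loss or gain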
Summary of the method: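 Nuclear count serves as the viability measure: treated cells are fixed, permeabilized and labelled with Hoechst 33342, and six images per well are analysed to identify valid nuclei. Doses span 0.39–200 uM, and activity in either direction is scored against DMSO.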

[4] = APR_HepG2_MicrotubuleCSK_24hr: Apredica 24-hour HepG2 Assay for Microtubule CSK Stabilty (AID 2282909); details: HepG2 microtubule cytoskeleton imaging, actives raise or lower the signal
Summary of the method: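 Compounds were applied to HepG2 cells for 24 hours across 0.39–200 uM in duplicate, with final DMSO at 0.5% v/v. Fixed, permeabilized cells were labeled for alpha-tubulin and nuclei, and tubulin fluorescence was quantified by imaging, fitted bidirectionally against DMSO.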

[5] = APR_HepG2_MitoticArrest_24hr: Apredica 24-hour HepG2 Assay for Mitotic Arrest (AID 2282910); details: high-content imaging, actives raise or lower the signal
Summary of the method: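 Treatment lasted 24 hr in the human HepG2 line at 0.39–200 uM, solvent held at 0.5% DMSO. Fixed cells were stained with Hoechst 33342 and anti-phospho-histone H3, imaged at 20x, and analysed by gain- or loss-of-signal fitting against DMSO.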

[6] = APR_HepG2_MitoMembPot_24hr: Apredica 24-hour HepG2 Assay for Mitochondrial Membrane Potential (AID 2282911); details: imaging, actives raise or lower the signal
Summary of the method: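 HepG2, 24 hr dosing, 10 concentrations 0.39–200 uM, 0.5% DMSO final. Live-cell MitoTracker Red CMXRos 250 nM 30 min, then 3.7% formaldehyde fix. HCS fluorescence imaging, 20x; bidirectional fit vs DMSO baseline.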

[7] = APR_HepG2_MitoMass_24hr: Apredica 24-hour HepG2 Assay for Mitochondrial Mass (AID 2282912); details: high-content imaging, actives raise or lower the signal
Summary of the method: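 After 24 hr of treatment at 0.39 to 200 uM, HepG2 cells take up 250 nM MitoTracker Red CMXRos for 30 min and are then fixed with 3.7% formaldehyde. Per-well images are quantified, and any change in either direction is scored against solvent.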

[8] = APR_HepG2_p53Act_24hr: Apredica 24-hour HepG2 Assay for p53 Activation (AID 2282913); details: high-content imaging, actives raise or lower the signal;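 also: p53 protein immunofluorescence averaged per cell in HepG2 with Hoechst nuclei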
Summary of the method: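 Read-out: Cy5 immunofluorescence for p53 in fixed, permeabilized HepG2, imaged by HCS with Hoechst-defined nuclei. Dosing was 24 hr at 0.39–200 uM in 0.5% DMSO. Curves were fitted bidirectionally relative to DMSO.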

[9] = APR_HepG2_CellCycleArrest_72hr: Apredica 72-hour HepG2 Assay for Cell Cycle Arrest (AID 2282914); details: high-content imaging, actives raise or lower the signal
Summary of the method: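 HepG2, 72 hr exposure, 10-point 0.39–200 uM, duplicate, 0.5% DMSO final. Fix 3.7% formaldehyde 30 min RT, Triton X-100 0.5%, Hoechst 33342 2 ug/mL. ArrayScan 20x, six fields/well; DNA content per nucleus; bidirectional fit vs DMSO.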

[10] = APR_HepG2_CellLoss_72hr: Apredica 72-hour HepG2 Assay for Cell Loss (AID 2282915); details: high-content imaging
Summary of the method: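 HepG2 cells were exposed for 72 hr to compounds at 0.39–200 uM (ten concentrations, duplicate) in 0.5% v/v final DMSO. Nuclei were stained with Hoechst 33342 after 3.7% formaldehyde fixation, imaged at 20x, and counted; fits bidirectional versus DMSO.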

[11] = APR_HepG2_P-H2AX_72hr: Apredica 72-hour HepG2 Assay for H2AX Phosphorylation (AID 2282916); details: imaging, actives raise or lower the signal;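 also: phospho-histone H2A.x immunostain intensity per cell marking DNA damage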
Summary of the method: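 Human hepatoma HepG2 cells are dosed across ten concentrations (0.39 to 200 uM, 0.5% v/v DMSO) and incubated 72 hr. Phospho-histone H2A.x is then detected by antibody staining alongside c-Jun and Hoechst, and quantified by automated fluorescence imaging.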

[12] = APR_HepG2_MitoMembPot_72hr: Apredica 72-hour HepG2 Assay for Mitochondrial Membrane Potential (AID 2282917); details: imaging, actives raise or lower the signal
Summary of the method: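 HepG2 cells exposed 72 h to compounds at 0.39–200 uM (0.5% v/v DMSO, duplicates); MitoTracker Red CMXRos 250 nM loaded 30 min before 3.7% formaldehyde fixation, imaged by HCS fluorescence. Bidirectional fit versus DMSO.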

[13] = APR_HepG2_MitoticArrest_72hr: Apredica 72-hour HepG2 Assay for Mitotic Arrest (AID 2282918); details: high-content imaging, actives raise or lower the signal
Summary of the method: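 HepG2, 72 hr exposure, 0.39–200 uM in duplicate, 0.5% v/v DMSO final. Formaldehyde-fixed, Triton-permeabilized, anti-phospho-histone H3/FITC plus Hoechst. ArrayScan imaging at 20x; curves fit bidirectionally against DMSO baseline.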

[14] = APR_HepG2_MicrotubuleCSK_72hr: Apredica 72-hour HepG2 Assay for Microtubule CSK Stabilty (AID 2282919); details: HepG2 microtubule cytoskeleton, high-content imaging, actives raise or lower the signal
Summary of the method: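 Ten-point dosing (0.39–200 uM, 0.5% DMSO) of HepG2 for 72 hr, with taxol as the cytoskeletal positive control. The cells were formaldehyde-fixed and then stained with alpha-tubulin/Cy5 and Hoechst. Imaging at 20x used a −2 um Z offset for tubulin.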

[15] = APR_HepG2_P-H2AX_24hr: Apredica 24-hour HepG2 Assay for H2AX Phosphorylation (AID 2282920); details: high-content imaging, actives raise or lower the signal
Summary of the method: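 HCS fluorescence imaging of phospho-H2A.x immunostain (with Hoechst 33342 nuclear counterstain) in HepG2 after 24 hr compound exposure; 10 concentrations, 0.39–200 uM, duplicate wells, 0.5% v/v DMSO. Gain or loss of signal fitted relative to DMSO baseline.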

[16] = APR_HepG2_StressKinase_72hr: Apredica 72-hour HepG2 Assay for Stress Kinase (AID 2282921); details: HepG2 stress kinase (phospho-c-Jun) imaging, actives raise or lower the signal
Summary of the method: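 After a 72 h compound treatment spanning 0.39 to 200 uM, formaldehyde-fixed cells are labelled for phosphorylated c-Jun and nuclei, imaged by automated fluorescence microscopy, and activity is fitted in both directions relative to DMSO controls.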

[17] = APR_HepG2_StressKinase_24hr: Apredica 24-hour HepG2 Assay for Stress Kinase (AID 2282922); details: HepG2 stress kinase (phospho-c-Jun) imaging, actives raise or lower the signal
Summary of the method: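 After 24 hr compound treatment (up to 200 uM, final DMSO 0.5% v/v), HepG2 cells are fixed and multiplex-labeled; phospho-c-Jun intensity is captured by high-content fluorescence imaging and analyzed relative to DMSO.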

[18] = APR_HepG2_p53Act_72hr: Apredica 72-hour HepG2 Assay for p53 Activation (AID 2282923); details: high-content imaging, actives raise or lower the signal;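 also: average cellular p53 protein immunofluorescence intensity in HepG2 cells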
Summary of the method: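 Imaging-based endpoint: after 72 hr compound exposure (up to 200 uM, 0.5% DMSO), fixed and permeabilized monolayers were labelled with anti-p53 antibody and imaged; signal change in either direction was fitted relative to DMSO controls.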

[19] = APR_HepG2_MitoMass_72hr: Apredica 72-hour HepG2 Assay for Mitochondrial Mass (AID 2282924); details: high-content imaging, actives raise or lower the signal;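 also: MitoTracker Red CMXRos stain intensity per cell imaged as mitochondrial mass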
Summary of the method: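 Steps: treat HepG2 72 hr (0.39–200 uM, duplicate wells); load MitoTracker Red CMXRos, 250 nM, 30 min; fix with 3.7% formaldehyde, permeabilise with 0.5% Triton X-100; capture images, nuclei via Hoechst 33342; fit bidirectionally against DMSO.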

[20] = APR_HepG2_NuclearSize_72hr: Apredica 72-hour HepG2 Assay for Nuclear Size (AID 2282925); details: high-content imaging, actives raise or lower the signal
Summary of the method: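 Compounds (0.39–200 uM, final DMSO 0.5%) were applied to HepG2 for 72 hr. Cells were then formaldehyde-fixed, permeabilized and labelled with Hoechst 33342. Nuclear diameter was quantified from six images per well.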

Measured: AC50

CCCCCCCCCC(=O)O
inactive: all assays above

Cc1cc2c(cc1C(F)(F)F)N(C(=O)Nc1ccc(Oc3cccnc3C)nc1)CC2
active: [1] 2.58 µM | [3] 50.2 µM | [4] 43.6 µM | [5] 56.2 µM | [8] 45.7 µM | [10] 9.35 µM | [11] 22.2 µM | [13] 46.3 µM | [14] 38.4 µM | [15] 43 µM | [16] 20.1 µM | [17] 26.2 µM | [18] 27.8 µM
inactive: [2] | [6] | [7] | [9] | [12] | [19] | [20]

CCCCCc1ccc(N)cc1
inactive: all assays above

CCCCCCCCOc1ccc(C(=O)c2ccccc2)c(O)c1
active: [1] 103 µM | [9] 164 µM | [10] 91.6 µM
inactive: all other assays above

O=c1c(-c2ccc(O)cc2)coc2cc(O)cc(O)c12
active: [1] 43.1 µM | [3] 32.6 µM | [6] 78.9 µM | [8] 70.7 µM | [9] 47.4 µM | [10] 42.9 µM | [12] 57 µM | [18] 72.9 µM
inactive: all other assays above

COCC(C)OCC(C)OCC(C)O (stereo not given)
inactive: all assays above

From PubChem BioAssay (EPA / NIEHS)
